# Assay outcomes (PubChem)
# hgDAF-12 ag: hgDAF-12 agonism, primary luciferase screen; HEK293 GAL4-hgDAF12 UAS-luciferase reporter, agonist luminescence; normalized to butyrate control; activation, % at 6.8 µM; hit rate 1.8% among 370,000; AID 687014;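 active means activation above a cutoff set at the mean of all screened compounds plus 3 SD, cut at about 10% in these data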;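 further: 0% = DMSO wells and 100% = sodium butyrate wells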
# DAX1 inh-1: inhibitors of human orphan nuclear receptor DAX1 (NR0B1). P51843. HEK293 Gal4-DAX1 luciferase reporter, luminescence. inhibition, % at 6.75 µM. hit rate 0.99% among 340,000;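 active means inhibition above the mean over all tested compounds plus 3 SD, cut at about 4.2% in these data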;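 further: 0% = DAX1-transfected cells with DMSO and 100% = empty-vector control cells with DMSO; inhibition shows as a rise in luminescence from relieved DAX1 repression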
# Target sequence (P51843 207-470 limits assumed): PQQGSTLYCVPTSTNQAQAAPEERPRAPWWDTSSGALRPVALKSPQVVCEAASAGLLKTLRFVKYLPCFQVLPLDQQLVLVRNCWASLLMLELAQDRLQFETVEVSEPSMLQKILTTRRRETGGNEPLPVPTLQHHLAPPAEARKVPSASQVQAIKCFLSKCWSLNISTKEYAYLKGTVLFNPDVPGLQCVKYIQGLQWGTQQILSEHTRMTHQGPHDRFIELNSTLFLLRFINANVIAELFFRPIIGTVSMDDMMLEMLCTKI
# ssDAF-12 act: activates DAF-12 receptor from parasite S. stercoralis | hit rate 1% among 370,000 | HEK293 ssDAF-12/GRIP1 lit1-tk-luc reporter, luminescence; % of 3 µM dafachronic acid response | AID 652126 | activation, % at 6.8 µM;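 active means activation above the mean over all tested compounds plus 3 SD, cut at about 0.9% in these data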;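 further: 0% = DMSO-only wells and 100% = 3 µM delta7-dafachronic acid wells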
# hcDAF-12 act: H. contortus DAF-12 activation, primary screen | hit rate 1.4% among 370,000 | HEK293 hcDAF-12 lit1-tk-luc reporter, luminescence; 0% DMSO, 100% Δ7-dafachronic acid | activation, % at 6.8 µM;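 active means activation above the mean of all tested compounds plus 3 SD, cut at about 5.5% in these data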;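 further: 100% = response to 3 µM Δ7-dafachronic acid high control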
# DAX1 inh-2: DAX1 (NR0B1) inhibition, primary screen | HEK293T StAR-luciferase reporter, SF-1/DAX-1 repression relief | inhibition, % at 6.8 µM | hit rate 1.1% among 370,000;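 active means inhibition above the mean over all tested compounds plus 3 SD, cut at about 3.6% in these data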;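 further: 0% = DAX-1 cells with DMSO and 100% = cells lacking DAX-1 with DMSO; higher inhibition means more luminescence from relief of DAX-1 repression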
# DAX1 inh confirm: NR0B1 (human) inhibition, confirmation; shares compounds with DAX1 inh-2; HEK293T StAR-promoter luciferase reporter, SF-1/DAX-1 repression; inhibition, % at 6.8 µM; hit rate 87% among 2,400; AID 652134;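 active means inhibition above the average of every tested compound plus 3 SD, cut at about 3.8% in these data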;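 further: 0% = DAX-1 cells with DMSO and 100% = no DAX-1 control cells with DMSO; active compounds raise luminescence by relieving repression of the StAR reporter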
# SF1 AF2mut Luc: counter-screen for DAX1 inhibitors: nonselective inhibitors with SF-1 AF2 mutant; shares compounds with DAX1 inh-2; HEK293 StAR-luciferase, luminescence; inhibition, % at 6.8 µM; hit rate 78% among 2,400;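 active means inhibition above the mean of all tested compounds plus 3 SD, cut at about 3% in these data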;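 further: 0% = DAX-1 transfected cells with DMSO and 100% = cells without DAX-1 with DMSO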
# LXR ag: activates human LXR-beta, counter-screen for hcDAF-12 agonists; shares compounds with hcDAF-12 act; HEK293 Gal4-LXR tk-luc reporter, luminescence, 24 h; normalized: DMSO 0%, positive control 100%; activation, % at 6.8 µM; 3,400 tested, under 10 active; AID 743027;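 active means mean percent activation of the reporter above a cutoff set as the average over tested compounds plus their standard deviation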
# Target sequence (P55055 whole entry, looked up, the tested form may be a part): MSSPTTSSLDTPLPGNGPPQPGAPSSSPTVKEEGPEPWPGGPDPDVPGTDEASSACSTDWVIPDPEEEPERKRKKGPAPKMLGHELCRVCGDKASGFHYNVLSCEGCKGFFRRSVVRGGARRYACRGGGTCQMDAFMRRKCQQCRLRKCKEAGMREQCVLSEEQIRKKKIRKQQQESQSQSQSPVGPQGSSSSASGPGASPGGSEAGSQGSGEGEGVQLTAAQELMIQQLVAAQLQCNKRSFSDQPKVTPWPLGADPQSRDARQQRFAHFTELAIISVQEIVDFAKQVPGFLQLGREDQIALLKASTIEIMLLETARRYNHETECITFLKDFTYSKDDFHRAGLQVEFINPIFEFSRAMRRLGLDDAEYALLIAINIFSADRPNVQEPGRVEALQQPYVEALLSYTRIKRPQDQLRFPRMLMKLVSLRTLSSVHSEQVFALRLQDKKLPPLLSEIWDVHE
# hcDAF12 conf: confirmation of H. contortus DAF-12 agonists; activation, % at 6.8 µM; hit rate 61% among 3,400; HEK293 hcDAF-12 lit1-tk-luc reporter, luminescence; % of Δ7-dafachronic acid response; AID 743032; shares compounds with hcDAF-12 act;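 active means mean activation across triplicate tests above the threshold derived from the earlier primary screen, cut at about 5.5% in these data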;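 further: 0% = DMSO only wells and 100% = 3 µM Δ7-dafachronic acid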
# hgDAF12 ag: hgDAF-12 agonism, confirmation assay | activation, % at 6.8 µM | HEK293 GAL4-hgDAF12 luciferase reporter, agonist mode; percent of butyrate response | AID 743050 | hit rate 80% among 3,300 | shares compounds with hgDAF-12 ag;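 active means mean activation over triplicate wells above the hit cutoff derived from the earlier primary screen, cut at about 11% in these data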;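 further: 0% = DMSO low control and 100% = 2 mM sodium butyrate high control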
# LXR ag 2: counter-screen for DAF-12 agonists: agonists of human LXR-beta | shares compounds with hgDAF-12 ag | HEK293 Gal4-LXR luciferase reporter, 24 h | activation, % at 6.8 µM | 3,300 tested, under 10 active;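 active means mean activation of the triplicate above a set limit carried over from the primary screen, none filed active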
# Numbers without * were called inactive; . = no result given. Sampled rows, rich in hits. Any-hit rate of the full collection: about 4.1%.
SMILES,hgDAF-12 ag,DAX1 inh-1,ssDAF-12 act,hcDAF-12 act,DAX1 inh-2,DAX1 inh confirm,SF1 AF2mut Luc,hgDAF12 ag,LXR ag 2,others
C[N+]1=C2N[C@@H](c3ccccc3)CC(=O)N2/C(=C\c2ccccc2)[C@@H]1Cc1ccccc1,-3,.,-2,-4,.,.,.,.,.,
Cn1c(Cn2c(=O)sc3ccccc32)nnc1SCC(=O)NC1CCCCC1,.,2,.,.,.,.,.,.,.,
CCCC(=O)Oc1cccc(C2NC(=O)c3ccccc3O2)c1 (stereo not drawn),0,2,1,-2,0,.,.,.,.,
Clc1ccc(-n2ncc3c(NCC4CCCO4)ncnc32)cc1 (stereo not drawn),14*,2,0,3,7.1*,4.6*,0,17*,1,
N#C/C(=C\c1ccc(O)c([N+](=O)[O-])c1)c1nc2ccccc2s1,2,-1,-1,3,0,.,.,.,.,
c1csc(-c2cn3ccc4ccccc4c3n2)c1,17*,2,2.5*,14*,4.8*,8.3*,5.4*,18*,1,LXR ag=1;hcDAF12 conf=15*
N/C(=N\OC(=O)c1ccc2ccccc2c1)c1ccncc1,17*,5.2*,1.1*,7.1*,5.2*,10*,6.2*,14*,1,LXR ag=1;hcDAF12 conf=4
Clc1ccccc1N=C1NN=C(c2cccs2)CS1,18*,4,1.3*,10*,7.2*,9.5*,5.3*,16*,1,LXR ag=1;hcDAF12 conf=9.3*
Cc1ccsc1/C=N/NC(=O)Nc1ccccc1,17*,5.2*,1.1*,4,5.8*,11*,6.9*,17*,1,
Cn1ccnc1SCC(=O)N1CCc2ccccc21,20*,2,0,3,5.5*,7.1*,5.6*,9,0,
CC1Cc2cc(C(=O)O)ccc2O1 (stereo not drawn),1,2,-1,0,0,.,.,.,.,
COc1ccc(-c2cc(-c3ccccc3)n[nH]2)c(O)c1,16*,2,0,4,5.5*,6.3*,5.5*,16*,1,
C=CCCC(=O)N[C@H]1CC[C@@]23CCCN2C(=O)CCC[C@H]3[C@H]1CCC,-2,.,-2,-1,.,.,.,.,.,
COC(=O)[C@@]12C[C@@H](CC(=O)NCc3cccc(C(F)(F)F)c3)C(=O)N(Cc3cccc4ccccc34)C1=CCC(C)(C)C2,0,.,-1,-2,-1,.,.,.,.,
O=C(c1cc(Cl)cc(Cl)c1)N1CC[C@H]2[C@H](CCCN2Cc2cc(F)cc(F)c2)C1,-2,.,-2,0,1,.,.,.,.,
CN(C)CCNc1ncnc2c1cnn2-c1ccc(Cl)cc1,19*,2,1,7.8*,5.5*,10.0*,6.6*,14*,1,LXR ag=1;hcDAF12 conf=4
N#C/C(=N\Nc1ccccc1[N+](=O)[O-])C(=N)N1CCCCC1,14*,7.4*,1.0*,7.9*,8.0*,14*,8.1*,18*,1,LXR ag=2;hcDAF12 conf=8.6*
C=CCNc1nc(-c2ccc3c(c2)OCCO3)cs1,20*,2,1.1*,6.7*,14*,16*,7.4*,18*,1,LXR ag=2;hcDAF12 conf=7.5*
N#C/C(=N/Nc1ccc([N+](=O)[O-])cc1)C(=N)N1CCCCC1,20*,8.1*,1.6*,6.4*,5.5*,8.2*,3.2*,21*,1,
COCC(=O)Nc1c(C(=O)Nc2ccc3c(c2)OCCO3)oc2ccccc12,17*,1,-1,3,4.6*,8.6*,5.9*,18*,1,
O=C(NCc1ccccc1)[C@H]1CCCN1C(=O)[C@H]1CCCN1C(=O)c1cccs1,-1,.,-1,-1,-1,.,.,.,.,
Cc1ccc(-n2c(N)c(C#N)c(-c3ccccc3)c(C#N)c2=O)cc1,-1,1,-1,0,-1,.,.,.,.,
O=C(Nc1ccc2c(c1)OCCO2)c1oc2ccccc2c1NC(=O)C1CC1,-2,-1,-2,-1,1,.,.,.,.,
COC(=O)[C@]12C[C@H](CC(=O)N3CCCCC3)C(=O)N(CCc3ccc(OC)c(OC)c3)C1=C[C@H](C1CCCC1)O[C@@H]2C,0,.,-2,-2,0,.,.,.,.,
CC(C)C[C@H]1COc2cccc(F)c2S(=O)(=O)N1Cc1cn(CC2CCCCC2)nn1,-1,.,-1,-2,-1,.,.,.,.,
SMILES,hgDAF-12 ag,DAX1 inh-1,ssDAF-12 act,hcDAF-12 act,DAX1 inh-2,DAX1 inh confirm,SF1 AF2mut Luc,hgDAF12 ag,LXR ag 2,others
O=C(/C=C/c1ccccc1)CC(=O)c1ccccc1O,17*,4.4*,0,5,4.5*,3,4.0*,6,0,
Nc1ccccc1C(=O)NNC1=C(C(=O)C(F)(F)F)CCC1,17*,15*,0,9.2*,7.2*,13*,6.5*,18*,0,LXR ag=0;hcDAF12 conf=1
CC(C)(C)OC(=O)N[C@@H]1C=CC(=O)C1,0,.,0,1,-1,.,.,.,.,
O=C(Nc1ccc2c(c1)OCCO2)c1ccc2ccccc2n1,20*,3,2.7*,21*,10.0*,13*,8.2*,22*,1,LXR ag=2;hcDAF12 conf=16*
CC(C)CC(=O)Nc1ccc(-c2nc3ccccc3c(=O)o2)cc1,-2,-2,-1,-2,0,.,.,.,.,
C/C(=N/NC(=O)c1ccoc1C)c1cccc(NC(=O)C(F)(F)F)c1,15*,2,1,3,6.0*,6.3*,2,6,0,
COc1cccc(-c2nnc3n2N=C(c2ccc(Cl)cc2)CS3)c1,-2,.,-1,-2,0,.,.,.,.,
Cc1nn(-c2ccccc2)c(Cl)c1/C=N/NC(=O)c1[nH]ncc1Br,15*,-2,1,6.0*,12*,13*,7.3*,15*,1,
c1cc(-c2cccs2)nc(-c2cccs2)c1,-3,2,0,-2,0,.,.,.,.,
COc1ccc2c(c1)CN1CN(Cc3ccccc3)S(=O)(=O)CC21 (stereo not drawn),3,.,-2,0,0,.,.,.,.,
